Potency and outcome data for four molecules are collected here from PubChem BioAssay (Tox21).

Experiment [1] can be described thus: qHTS assay to identify small molecule antagonists of the sonic hedgehog signaling (Shh) pathway (AID 1259369; calls by dose curve; further: nearly all actives have a fitted effect of over 45% in size; further: potency means the concentration at half of the fitted maximal effect). The conditions noted are these: NIH/3T3 Gli1-Luc reporter, Shh antagonist, luminescence 24 h; series mostly up to 92.4 µM. The method, boiled down: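 Inhibition of Shh signalling is measured as reduced Gli1-response-element firefly luciferase output in an NIH/3T3-derived stable reporter clone stimulated with conditioned medium for 24hr.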

For experiment [2], the target named is Estrogen receptor beta (Homo sapiens) (UniProt Q92731). Kind of experiment: qHTS assay to identify small molecule agonists of the estrogen receptor beta (ER-beta) signaling pathway (AID 1259377; active means well fitted activation curve with a large enough effect in the signal ratio in the repeat runs, not every such curve was filed as active; the % refers to the signal ratio). Particulars: ER-beta-UAS-bla HEK293T, beta-lactamase FRET ratio, 16 h; series mostly up to 92.4 µM. The method, boiled down: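 ER-beta-UAS-bla HEK293T (GripTite) cells carrying a UAS-driven beta-lactamase reporter, in medium with 2% charcoal-stripped FBS, were exposed to compounds for 16 hr at 37C; LiveBLAzer B/G FRET substrate was then added and fluorescence read after 2 hours at room temperature.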

The target is the same in experiment [3]. Nature of the experiment: qHTS assay to identify small molecule antagonists of the estrogen receptor beta (ER-beta) signaling pathway (AID 1259378; active means well fitted inhibition curve with a large enough effect in the signal ratio in the repeat runs, not every such curve was filed as active; the % refers to the signal ratio; further: potency means the concentration at half of the fitted maximal effect). The conditions noted are these: ER-beta-UAS-bla HEK293T, beta-lactamase FRET ratio, 16 h; series mostly up to 92.4 µM. The method, boiled down: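 ER-beta-UAS-bla HEK293T (GripTite) cells in 2% charcoal-stripped FBS medium were preincubated 6 hr at 37C, dosed with compound, then stimulated with 1 nM E2 (final) for 16 hr; beta-lactamase reporter read by B/G FRET fluorescence after 2 hr substrate loading.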

Experiment [4] is described as follows: qHTS assay to identify small molecule agonists of the androgen receptor (AR) signaling pathway in the presence of an antagonist - cell viability counter screen (AID 1259379).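 Further: MDA-kb2 human breast cancer cells carrying an MMTV luciferase reporter; nearly all actives have a fitted effect of over 25% in size.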 Particulars: MDA-kb2 viability, CellTiter-Fluor, 16 h; series mostly up to 92.4 µM. The method, boiled down:
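Fluorescence from CellTiter-Fluor, added after 15 hr and read 1 hr later, gave cell viability. Cells were MDA-kb2 exposed to compounds (15 concentrations) in the presence of 3.0uM nilutamide at 37C, 0% CO2.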

Experiment [5] in a line: qHTS assay to identify small molecule agonists of the estrogen receptor beta (ER-beta) signaling pathway - cell viability counter screen (AID 1259380). Further: nearly all actives have a fitted effect of over 30% in size. The conditions noted are these: ER-beta-bla HEK293T viability, CellTiter-Glo luminescence, 16 h; series mostly up to 92.4 µM. In outline:
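Same-well viability counter screen. Cells: ER-beta-UAS-bla HEK293T, plated 6 hr before compound, in 2% charcoal-stripped FBS. Compound exposure 16 hr, 37C; viability by CellTiter-Glo luminescence after 30 min at room temperature.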

The nature of experiment [6]: qHTS assay to identify small molecule antagonists of the estrogen receptor beta (ER-beta) signaling pathway - cell viability counter screen (AID 1259382). Further: nearly all actives have a fitted effect of over 55% in size. The conditions noted are these: ER-beta-UAS-bla HEK293T viability, CellTiter-Glo luminescence, 16 h; series mostly up to 92.4 µM. The method, boiled down:
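Following a 6 hr plating period, HEK293T cells carrying a UAS-driven beta-lactamase reporter under ER-beta control received compounds and 1nM E2 (final). After 16 hr at 37C and 2 hr substrate loading, CellTiter-Glo luminescence indicated viability.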

Experiment [7] is described as follows: qHTS assay to identify small molecule agonists or antagonists of the thyroid stimulating hormone receptor (TSHR) signaling pathway - wild type cell line counter screen (AID 1259384; calls by dose curve). The conditions noted are these: HEK293 wild type, cAMP HTRF counter-screen; series mostly up to 92.4 µM. The method, boiled down:
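Wild-type HEK293 cells were plated 18 h at 37 C/5% CO2, pin-dosed with compound plus Ro20-1724 medium, held 30 min at room temperature, then given cAMP-d2 and anti-cAMP-cryptate; fluorescence was read after 1 h. Fifteen concentrations, triplicate.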

Experiment [8] has as its target Thyrotropin receptor (Homo sapiens) (UniProt P16473). Nature of the experiment: qHTS assay to identify small molecule antagonists of the thyroid stimulating hormone receptor (TSHR) signaling pathway (AID 1259385; calls by dose curve; further: nearly all actives have a fitted effect of over 20% in size; further: potency means the concentration at half of the fitted maximal effect). Particulars: TSHR-HEK293 cAMP HTRF, TSH-stimulated antagonist mode; series mostly up to 92.4 µM. The method, boiled down:
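TSHR-HEK293 cells were plated and held 18 h at 37C/5% CO2, then given compound plus Ro20-1724 and stimulated with TSH at 1.5 ng/mL final. After 30 min at room temperature, cAMP was detected with cAMP-d2/anti-cAMP-cryptate (1 h) by fluorescence.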

Experiment [9] is described as follows: qHTS assay to identify small molecule agonists of the estrogen receptor alpha (ER-alpha) signaling pathway in the presence of an antagonist - cell viability counter screen (AID 1259386). Further: nearly all actives have a fitted effect of over 30% in size. The conditions noted are these: VM7Luc4E2 viability, CellTiter-Fluor fluorescence, 22 h; series mostly up to 92.4 µM. In outline: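 Cells are starved of estrogens for 5 days in charcoal-stripped serum, seeded for 24hr and co-treated with ICI-182,780 (10.0nM final) and test compounds. After 22hr at 37C, viability is read as CellTiter-Fluor fluorescence.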

Experiment [10] deals with Progesterone receptor (Homo sapiens) (UniProt P06401). Kind of experiment: qHTS assay to identify small molecule agonists of the progesterone receptor (PR) signaling pathway (AID 1346784; calls by dose curve; further: nearly all actives have a fitted effect of over 30% in size). The conditions noted are these: PR-UAS-bla HEK293T, beta-lactamase FRET ratio, 16 h; series mostly up to 92.4 µM. The method, boiled down: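 PR-UAS-bla HEK 293T cells carrying a UAS-driven beta-lactamase reporter were seeded in medium with 2% charcoal-stripped FBS, preincubated 6 hr at 37C, then exposed to compounds in DMSO for 16 hr; agonism was read by LiveBLAzer B/G FRET fluorescence.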

Experiment [11] has the same target. Kind of experiment: qHTS assay to identify small molecule antagonists of the progesterone receptor (PR) signaling pathway (AID 1346795; active means well fitted inhibition curve with a large enough effect in the signal ratio in the repeat runs, not every such curve was filed as active; the % refers to the signal ratio; further: potency means the concentration at half of the fitted maximal effect). The conditions noted are these: PR-UAS-bla HEK293T, beta-lactamase FRET ratio, 16 h; series mostly up to 92.4 µM. In outline: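 PR-UAS-bla HEK293T cells carrying a UAS-driven beta-lactamase reporter were plated in medium with 2% charcoal-stripped FBS and rested 6 hr at 37C. Compounds were added with 1 nM R5020 (final) for 16 hr, then FRET substrate loaded 2 hr at room temperature.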

Experiment [12] can be described thus: qHTS assay to identify small molecule antagonists of the progesterone receptor (PR) signaling pathway - cell viability counter screen (AID 1346798). Further: nearly all actives have a fitted effect of over 50% in size. Particulars: PR-UAS-bla HEK293T viability, CellTiter-Glo luminescence, 16 h; series mostly up to 92.4 µM. The method, boiled down: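 PR-UAS-bla HEK293T cells in medium with 2% charcoal-stripped FBS were treated with compounds plus R5020 for 16 hr at 37C. Cell viability was then read by CellTiter-Glo luminescence after 30 min at room temperature in the same wells.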

Experiment [13] is described as follows: qHTS assay to identify small molecule agonists of the progesterone receptor (PR) signaling pathway - cell viability counter screen (AID 1346799; calls by dose curve; further: nearly all actives have a fitted effect of over 45% in size). The conditions noted are these: PR-UAS-bla HEK293T viability, CellTiter-Glo luminescence, 16 h; series mostly up to 92.4 µM. In outline:
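PR-UAS-bla HEK293T cells, 3,000 per well in medium with 2% charcoal-stripped FBS, were preincubated 6 hr at 37C, then exposed to compounds for 16 hr; viability was read as CellTiter-Glo luminescence after 30 min at room temperature.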

Experiment [14] in a line: qHTS assay to identify small molecule antagonists of the TGF-beta/Smad signaling pathway - cell viability counter screen (AID 1346824). Further: nearly all actives have a fitted effect of over 50% in size. The conditions noted are these: SBE-bla HEK293T viability, CellTiter-Glo luminescence; series mostly up to 76.8 µM. In outline:
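SBE-bla HEK 293T cells were plated overnight at 37 C, then given compounds in DMSO plus TGF-beta1 (added as 0.25 ng/mL solution) for 5 hr. After the bla read, CellTiter-Glo was added to the same wells and luminescence read after 30 min at room temperature.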

Experiment [15] in a line: qHTS assay to identify small molecule agonists of the TGF-beta/Smad signaling pathway - cell viability counter screen (AID 1346829). Further: top concentration of the series differs between compounds; nearly all actives have a fitted effect of over 45% in size. Particulars: SBE-bla HEK293T viability, CellTiter-Glo luminescence, 5 h; series mostly up to 76.8 µM. In outline: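 After overnight seating at 37 C and 5% CO2, reporter cells got compounds for 5 hr and FRET substrate for 2 hr; cell viability then came from CellTiter-Glo luminescence.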

In experiment [16] the target is Thyrotropin-releasing hormone receptor (Homo sapiens) (UniProt P34981). Kind of experiment: qHTS assay to identify small molecule antagonists of the thyrotropin-releasing hormone receptor (TRHR) signaling pathway (AID 1346877; active means well fitted inhibition curve with a large enough effect in the repeat runs, not every such curve was filed as active). The conditions noted are these: TRHR-HEK293, TRH-induced calcium fluorescence, antagonist mode; series mostly up to 51.3 µM. In outline: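 Cells (TRHR-HEK293) are plated and kept 18 h at 37 °C/5% CO2. A calcium-sensitive dye is added for 2 h, compound follows for 5 min at room temperature, and TRH is then given at 1 nM final.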

For experiment [17] the target is unchanged. Kind of experiment: qHTS assay to identify small molecule agonists of the thyrotropin-releasing hormone receptor (TRHR) signaling pathway (AID 1346891; calls by dose curve). Particulars: TRHR-HEK293 calcium fluorescence, agonist mode; series mostly up to 57.6 µM. In outline: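 TRHR-expressing HEK293 cells were plated 18 h at 37 °C/5% CO2, loaded with calcium dye 2 h at 37 °C, then given compound in DMSO; fluorescence was read kinetically for 3 min at 1 s intervals.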

Experiment [18] deals with Estrogen receptor (Homo sapiens) (UniProt P03372). Kind of experiment: qHTS assay to identify small molecule agonists of the estrogen receptor alpha (ER-alpha) signaling pathway in the presence of an antagonist (AID 1259383; calls by dose curve; further: top concentration of the series differs between compounds; nearly all actives have a fitted effect of over 15% in size). Particulars: VM7Luc4E2 cells, ERE-luciferase, +ICI-182,780, 22 h; series mostly up to 92.4 µM. The method, boiled down:
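Cells are hormone-deprived for 5 days (charcoal-stripped FBS, no phenol red), plated for 24hr, spiked with 10.0nM ICI-182,780, then dosed at 15 concentrations. After 22hr at 37C, ONE-Glo luminescence reports ERE-luciferase activity.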

A short description of experiment [19]: qHTS assay to identify small molecule agonists of the TGF-beta/Smad signaling pathway (AID 1346859; active means well fitted activation curve with a large enough effect in the signal ratio in the repeat runs, not every such curve was filed as active; the % refers to the signal ratio). Particulars: SBE-bla HEK293T, TGF-beta/Smad beta-lactamase reporter, 5 h; series mostly up to 76.8 µM. The method, boiled down:
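HEK 293T cells stably carrying a beta-lactamase reporter driven by the Smad binding element were seeded overnight, exposed to DMSO-dissolved compounds for 5 hr at 37 C, 5% CO2, then loaded with FRET substrate for 2 hr at room temperature.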

Inconclusive results are not listed. Where a structure was tested more than once in an assay, its records may differ in their call. The source made the active and inactive calls. Unless noted, the call rests on the fitted dose curve; in most records, active means well fitted curve in the direction sought with a large enough effect in the repeat runs; inconclusive means weak or mixed curves; inactive means no such curve, though single readings can be large; an effect the other way counts as inactive or inconclusive.

Estrogen receptor beta (Homo sapiens), sequence (Q92731 whole entry, looked up): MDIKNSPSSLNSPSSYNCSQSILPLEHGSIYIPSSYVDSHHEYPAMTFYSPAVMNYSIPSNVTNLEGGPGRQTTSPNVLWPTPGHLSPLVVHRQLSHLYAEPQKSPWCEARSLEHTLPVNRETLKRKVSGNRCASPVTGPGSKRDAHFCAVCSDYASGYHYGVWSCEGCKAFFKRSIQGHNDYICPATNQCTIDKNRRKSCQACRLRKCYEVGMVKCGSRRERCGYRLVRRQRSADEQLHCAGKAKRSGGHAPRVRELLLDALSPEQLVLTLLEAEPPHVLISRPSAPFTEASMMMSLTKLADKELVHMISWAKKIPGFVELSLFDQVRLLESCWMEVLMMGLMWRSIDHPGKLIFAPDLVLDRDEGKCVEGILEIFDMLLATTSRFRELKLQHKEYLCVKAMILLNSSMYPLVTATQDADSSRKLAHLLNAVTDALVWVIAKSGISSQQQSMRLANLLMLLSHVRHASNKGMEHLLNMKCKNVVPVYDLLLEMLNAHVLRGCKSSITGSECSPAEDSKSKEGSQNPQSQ
Estrogen receptor (Homo sapiens), sequence (P03372 whole entry, looked up): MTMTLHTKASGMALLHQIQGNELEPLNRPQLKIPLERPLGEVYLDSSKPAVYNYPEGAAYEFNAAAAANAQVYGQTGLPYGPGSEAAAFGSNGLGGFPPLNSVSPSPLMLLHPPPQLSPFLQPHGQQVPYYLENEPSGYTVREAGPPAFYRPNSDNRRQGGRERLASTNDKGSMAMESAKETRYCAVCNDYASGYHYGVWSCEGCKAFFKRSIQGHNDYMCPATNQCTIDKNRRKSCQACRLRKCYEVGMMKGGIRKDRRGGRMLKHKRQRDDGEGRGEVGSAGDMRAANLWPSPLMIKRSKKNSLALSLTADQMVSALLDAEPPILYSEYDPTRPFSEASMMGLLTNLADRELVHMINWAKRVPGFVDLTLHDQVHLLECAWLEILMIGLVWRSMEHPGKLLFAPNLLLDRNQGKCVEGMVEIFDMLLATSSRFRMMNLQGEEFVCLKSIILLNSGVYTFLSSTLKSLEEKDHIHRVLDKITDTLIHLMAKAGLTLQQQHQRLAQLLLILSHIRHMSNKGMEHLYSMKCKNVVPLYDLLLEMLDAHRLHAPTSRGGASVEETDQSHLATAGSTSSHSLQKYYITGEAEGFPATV
Thyrotropin-releasing hormone receptor (Homo sapiens), sequence (P34981 whole entry, looked up): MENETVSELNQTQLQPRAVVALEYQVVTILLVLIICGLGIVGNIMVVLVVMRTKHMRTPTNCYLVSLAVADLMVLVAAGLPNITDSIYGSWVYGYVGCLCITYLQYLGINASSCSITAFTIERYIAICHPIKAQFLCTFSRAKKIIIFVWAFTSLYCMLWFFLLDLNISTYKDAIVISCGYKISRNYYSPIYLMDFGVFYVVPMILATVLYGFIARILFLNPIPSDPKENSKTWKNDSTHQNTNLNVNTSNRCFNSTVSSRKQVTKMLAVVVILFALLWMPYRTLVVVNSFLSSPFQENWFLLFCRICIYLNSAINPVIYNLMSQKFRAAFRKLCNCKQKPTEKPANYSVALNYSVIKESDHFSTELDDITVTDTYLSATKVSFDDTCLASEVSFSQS
Thyrotropin receptor (Homo sapiens), sequence (P16473 whole entry, looked up): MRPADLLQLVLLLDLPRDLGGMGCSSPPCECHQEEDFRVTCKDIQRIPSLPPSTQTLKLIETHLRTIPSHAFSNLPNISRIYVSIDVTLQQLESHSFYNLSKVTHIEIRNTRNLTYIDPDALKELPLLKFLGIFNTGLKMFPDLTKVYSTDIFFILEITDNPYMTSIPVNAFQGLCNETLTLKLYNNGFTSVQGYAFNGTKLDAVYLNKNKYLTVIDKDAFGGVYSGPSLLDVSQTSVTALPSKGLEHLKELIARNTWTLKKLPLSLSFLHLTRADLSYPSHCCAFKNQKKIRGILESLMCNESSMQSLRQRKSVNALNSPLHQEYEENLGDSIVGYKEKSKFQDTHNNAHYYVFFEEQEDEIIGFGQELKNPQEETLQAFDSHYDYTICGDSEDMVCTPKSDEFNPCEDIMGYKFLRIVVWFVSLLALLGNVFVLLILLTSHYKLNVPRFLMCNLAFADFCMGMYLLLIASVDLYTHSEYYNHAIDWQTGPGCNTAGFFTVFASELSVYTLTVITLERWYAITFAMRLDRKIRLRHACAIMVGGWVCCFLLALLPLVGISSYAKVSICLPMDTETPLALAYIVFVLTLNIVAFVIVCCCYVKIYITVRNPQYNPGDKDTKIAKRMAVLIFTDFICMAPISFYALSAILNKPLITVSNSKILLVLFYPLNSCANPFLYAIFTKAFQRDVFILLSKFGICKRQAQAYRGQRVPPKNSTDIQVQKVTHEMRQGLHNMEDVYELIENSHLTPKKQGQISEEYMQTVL
Progesterone receptor (Homo sapiens), sequence (P06401 whole entry, looked up): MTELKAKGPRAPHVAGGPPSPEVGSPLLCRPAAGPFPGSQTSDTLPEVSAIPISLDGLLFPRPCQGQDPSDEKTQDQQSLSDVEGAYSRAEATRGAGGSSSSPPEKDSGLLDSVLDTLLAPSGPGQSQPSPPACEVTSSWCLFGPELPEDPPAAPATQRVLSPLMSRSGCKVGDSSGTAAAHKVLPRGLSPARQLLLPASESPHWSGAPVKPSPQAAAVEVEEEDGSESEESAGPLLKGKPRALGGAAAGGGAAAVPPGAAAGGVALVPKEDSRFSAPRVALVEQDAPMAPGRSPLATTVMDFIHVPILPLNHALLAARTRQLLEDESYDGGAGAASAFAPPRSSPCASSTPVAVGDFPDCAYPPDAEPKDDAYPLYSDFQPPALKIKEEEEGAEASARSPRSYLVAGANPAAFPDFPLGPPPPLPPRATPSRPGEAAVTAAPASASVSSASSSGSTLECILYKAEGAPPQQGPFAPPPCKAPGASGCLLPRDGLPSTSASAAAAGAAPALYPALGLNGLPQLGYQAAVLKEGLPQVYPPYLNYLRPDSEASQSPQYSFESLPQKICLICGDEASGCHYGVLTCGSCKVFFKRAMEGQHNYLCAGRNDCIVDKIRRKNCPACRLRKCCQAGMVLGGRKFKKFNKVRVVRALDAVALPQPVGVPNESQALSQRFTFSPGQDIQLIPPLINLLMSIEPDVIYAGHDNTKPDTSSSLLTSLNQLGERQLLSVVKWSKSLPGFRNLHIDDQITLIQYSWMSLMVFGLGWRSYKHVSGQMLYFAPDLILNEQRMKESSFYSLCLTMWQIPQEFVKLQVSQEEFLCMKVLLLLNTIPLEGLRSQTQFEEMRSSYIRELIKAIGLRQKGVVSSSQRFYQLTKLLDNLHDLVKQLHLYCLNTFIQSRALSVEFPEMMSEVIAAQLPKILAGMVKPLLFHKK

Turning to `CC(O)CN(CC(C)O)CC(C)O` (stereo not given), the Potency entry in experiment [1], in experiment [2], in experiment [3], in experiment [4], in experiment [5] and in [6] was “inactive” each time. Further, the Potency result in [7], in experiment [8], in experiment [9], in experiment [10], in experiment [11] and in experiment [12] was “inactive” in each case. The Potency entry in [13], in experiment [14], in experiment [15] and in experiment [16] was “inactive” each time. In addition, in [17], the outcome was inactive.

`CNC(=O)CSP(=S)(OC)OC`: the Potency in experiment [1] was 14.1 µM (active) and inactive. Besides, the Potency result in experiment [2], in experiment [3], in experiment [4], in experiment [5], in experiment [6] and in experiment [18] was “inactive” in each case. For the same molecule, the Potency entry in [7], in experiment [8], in [9], in experiment [11], in experiment [12] and in experiment [13] was “inactive” in each case. Also, the Potency result in experiment [14], in experiment [15] and in experiment [16] was “inactive” throughout. For the same molecule, in experiment [17], the result was inactive.

With `CC1(C)C(C(=O)OC(C#N)c2cccc(Oc3ccccc3)c2)C1(C)C` (stereo not given), the Potency in experiment [1] was 13.8 µM (active); in [3], 48.9 µM (active); in [8], 61.6 µM (active); in experiment [11], 24.5 µM (active). Moreover, the Potency entry in experiment [2], in experiment [4], in experiment [5], in [6], in experiment [18] and in experiment [7] was “inactive” each time. The Potency entry in [9], in [12], in experiment [15] and in [16] was “inactive” each time. In addition, in experiment [17], the result was inactive.

Consider `[CH3][Sn]([Cl])([Cl])[Cl]`, for which the Potency entry in experiment [1], in [2], in experiment [3], in experiment [4], in [5] and in [6] was “inactive” throughout. Further, the Potency result in experiment [7], in experiment [8], in experiment [9], in [11], in experiment [12] and in experiment [13] was “inactive” each time. Moreover, the Potency entry in experiment [15], in experiment [19] and in experiment [16] was “inactive” each time. In addition, the outcome in experiment [17] was inactive.
